The campaign covered roughly 5,500 compounds. About 2,000 (36%) were called active. Roughly 18% stayed inconclusive and do not appear here. The list shows a part of the results. Values without a mark were called inactive. No stated cut-off is given here; in the data, active means normalized growth mostly below about 0.91 (no sharp cut-off); inconclusive means no clear call, values can overlap the other calls; inactive means mostly above about 0.92.
Test: chemical genetic growth profiling, strain panel (AID 1159580);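 further: tested at 20 µM; growth read once vehicle control cultures reached saturation at 30 °C; 1 = growth at the plate median or of vehicle wells; lower values mean less growth of the strain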
Conditions: S. cerevisiae deletion strains, growth OD

In the case of `O=C(Nc1ccc(F)cc1F)c1cc(Cl)c(-n2cccc2)c(Cl)c1`, the normalized growth (locus YAR019C, strain CDC15, active compounds read low) was 0.975, the normalized growth (locus YBL105C, strain PKC1, active compounds read low) was 0.972 and the normalized growth (locus YBR135W, strain CKS1, active compounds read low) was 0.971. The normalized growth (locus YBR136W, strain MEC1, active compounds read low) was 0.969, the normalized growth (locus YBR160W, strain CDC28, active compounds read low) was 0.973 and the normalized growth (locus YDL017W, strain CDC7, active compounds read low) was 0.974. For the same compound, the normalized growth (locus YDL028C, strain MPS1, active compounds read low) was 0.969, the normalized growth (locus YDL101C, strain DUN1, active compounds read low) was 0.984 and the normalized growth (locus YDL108W, strain KIN28, active compounds read low) was 0.974. It also gave a normalized growth (locus YDL132W, strain cdc53, active compounds read low) of 0.976, a normalized growth (locus YDL214C, strain PRR2, active compounds read low) of 0.942 and a normalized growth (locus YDR052C, strain DBF4, active compounds read low) of 0.98. It also gave a normalized growth (locus YDR054C, strain cdc34, active compounds read low) of 0.961, a normalized growth (locus YDR226W, strain ADK1, active compounds read low) of 0.97 and a normalized growth (locus YDR477W, strain SNF1, active compounds read low) of 0.936. The normalized growth (locus YER123W, strain YCK3, active compounds read low) was 0.905, the normalized growth (locus YER133W, strain GLC7, active compounds read low) was 0.898 and the normalized growth (locus YFL009W, strain cdc4, active compounds read low) was 0.97. For the same compound, the normalized growth (locus YFL029C, strain CAK1, active compounds read low) was 0.967, the normalized growth (locus YFR003C, strain YPI1, active compounds read low) was 0.975 and the normalized growth (locus YFR019W, strain FAB1, active compounds read low) was 0.944. The normalized growth (locus YFR028C, strain CDC14, active compounds read low) was 0.977, the normalized growth (locus YGR040W, strain KSS1, active compounds read low) was 0.94 and the normalized growth (locus YGR052W, strain FMP48, active compounds read low) was 0.984. The normalized growth (locus YGR092W, strain DBF2, active compounds read low) was 0.942, the normalized growth (locus YHR030C, strain SLT2, active compounds read low) was 0.784 (active) and the normalized growth (locus YHR079C, strain IRE1, active compounds read low) was 0.864. For the same compound, the normalized growth (locus YHR082C, strain KSP1, active compounds read low) was 1.05, the normalized growth (locus YHR205W, strain SCH9, active compounds read low) was 0.911 and the normalized growth (locus YIL147C, strain SLN1, active compounds read low) was 0.976. For the same compound, the normalized growth (locus YJL095W, strain BCK1, active compounds read low) was 0.866, the normalized growth (locus YJL128C, strain PBS2, active compounds read low) was 0.953 and the normalized growth (locus YJL157C, strain FAR1, active compounds read low) was 0.934. The normalized growth (locus YJR016C, strain ILV3, active compounds read low) was 0.985, the normalized growth (locus YJR066W, strain TOR1 (second series), active compounds read low) was 0.869 and the normalized growth (locus YJR066W, strain TOR1, active compounds read low) was 0.993. For the same compound, the normalized growth (locus YKL048C, strain ELM1, active compounds read low) was 0.953, the normalized growth (locus YKL067W, strain YNK1, active compounds read low) was 0.928 and the normalized growth (locus YKL101W, strain HSL1, active compounds read low) was 0.929. The normalized growth (locus YKL193C, strain SDS22, active compounds read low) was 0.983, the normalized growth (locus YKL203C, strain TOR2, active compounds read low) was 0.968 and the normalized growth (locus YLR113W, strain HOG1, active compounds read low) was 0.788 (active). For the same compound, the normalized growth (locus YLR133W, strain CKI1, active compounds read low) was 0.942, the normalized growth (locus YLR403W, strain SFP1, active compounds read low) was 0.902 and the normalized growth (locus YML070W, strain DAK1, active compounds read low) was 0.925. The normalized growth (locus YMR001C, strain CDC5, active compounds read low) was 0.973, the normalized growth (locus YMR205C, strain PFK2 (second series), active compounds read low) was 0.959 and the normalized growth (locus YMR277W, strain FCP1, active compounds read low) was 0.963. For the same compound, the normalized growth (locus YNL006W, strain LST8, active compounds read low) was 0.977, the normalized growth (locus YNL020C, strain ARK1, active compounds read low) was 0.911 and the normalized growth (locus YNL161W, strain CBK1, active compounds read low) was 0.967. It also gave a normalized growth (locus YNL183C, strain NPR1, active compounds read low) of 0.951, a normalized growth (locus YNL207W, strain RIO2, active compounds read low) of 0.97 and a normalized growth (locus YNL222W, strain SSU72, active compounds read low) of 0.977. For the same compound, the normalized growth (locus YNL307C, strain MCK1 (second series), active compounds read low) was 0.926, the normalized growth (locus YOL078W, strain AVO1, active compounds read low) was 0.981 and the normalized growth (locus YOL136C, strain PFK27, active compounds read low) was 0.925. The normalized growth (locus YOR061W, strain CKA2, active compounds read low) was 0.926, the normalized growth (locus YOR119C, strain RIO1, active compounds read low) was 0.999 and the normalized growth (locus YOR231W, strain MKK1, active compounds read low) was 0.88. It also gave a normalized growth (locus YOR329C, strain SCD5, active compounds read low) of 0.968, a normalized growth (locus YPL031C, strain PHO85, active compounds read low) of 0.922 and a normalized growth (locus YPL153C, strain RAD53, active compounds read low) of 0.928. For the same compound, the normalized growth (locus YPL204W, strain HRR25, active compounds read low) was 0.908, the normalized growth (locus YPL209C, strain IPL1, active compounds read low) was 0.975 and the normalized growth (locus YPL256C, strain CLN2, active compounds read low) was 0.829 (active). It also gave a normalized growth (locus YPR025C, strain CCL1, active compounds read low) of 0.968, a normalized growth (locus YPR106W, strain ISR1, active compounds read low) of 0.978 and a normalized growth (locus YPR111W, strain DBF20, active compounds read low) of 0.962. It also gave a normalized growth (strain NNK1, active compounds read low) of 0.977 and a normalized growth (strain TSCII, active compounds read low) of 0.968.

Reference: PubChem BioAssay AID1159580 (chemical genetic matrix, 2015)
